From PubChem BioAssay (EPA / NIEHS)
A structure can be active in one record and inactive in another. Calls of active or inactive are those of the source. Rule for the calls: active = hit-call score of the fitted dose curve at least 0.9, where 1 is the maximum; inactive = score below 0.9.

test: BSK_3C_VCAM1: BioMAP Diversity Plus: 3C Assay for Vascular cell adhesion molecule 1 (VCAM1) Biomarker Activity (AID 2282999); settings: BioMAP 3C HUVEC, VCAM1 ELISA, cytokine-stimulated; actives raise or lower the signal
Method: BSK_3C is a cell-based, multiplexed-readout assay that uses umbilical vein endothelium, a human vascular primary cell, with measurements taken at 24 hours after chemical dosing in a 96-well plate.BSK_3C_VCAM1 is an assay component measured in the BSK_3C assay. It measures VCAM-1 antibody related to regulation of gene expression using ELISA technology.Data from the assay component BSK_3C_VCAM1 was analyzed into 1 assay endpoint. This assay endpoint, BSK_3C_VCAM1, was analyzed with bidirectional fitting relative to DMSO as the negative control and baseline of activity. Using a type of binding reporter, gain or loss-of-signal activity can be used to understand changes in the signaling as they relate to the gene VCAM1. Furthermore, this assay endpoint can be referred to as a primary readout, because this assay has produced multiple assay endpoints where this one serves a signaling function. To generalize the intended target to other relatable targets, this assay endpoint is annotated to the cell adhesion molecules intended target family, where the subfamily is Immunoglobulin CAM.
The levels of cell surface (or secreted, indicated by the prefix "s") biomarker endpoints were measured by ELISA. Overt cytotoxicity to cells in confluent adherent cultures (all systems other than the BT system) was assessed by measuring total protein levels using sulforhodamine B (SRB) staining in parallel cultures at the time of biomarker measurements, indicated as SRB endpoints. For proliferation assays for adherent cell types, individual cell types are cultured at sub-confluence and relative cell numbers quantified by SRB staining at time points optimized for each system (48 h: 3C and CASM3C systems; 72 h: BT and HDF3CGF systems; 96 h: SAg system). SRB was performed by staining cells with 0.1% SRB after fixation with 10% TCA and reading wells at 560 nm.Viability and proliferation of PBMC (T cells) was quantified by Alamar Blue reduction for the SAg and BT systems. For PBMC viability (referred to as PBMC Cytotoxicity within the assay endpoint names), cells were plated (75,000/well in a 96-well plate) and then chemical samples added for 1 h before addition of activators, SEB and TSST-1 (20 ng/mL final concentration each). Cells were incubated for 90 h. Then, Alamar Blue (20 uL/well) (Invitrogen, Cat DAL1100) was added for 6 h, and the plates were read with a fluorescence microplate reader at 546/580 nm (excitation/emission). For PBMC proliferation, cells were plated and activated as above but incubated for only 16 h prior to addition of Alamar Blue. Plates were read after 6 h.

| Structure (SMILES) | outcome | AC50 |
| --- | --- | --- |
| CC12CC1(C)C(=O)N(c1cc(Cl)cc(Cl)c1)C2=O (stereo not given) | inactive |  |
| O=C(Nc1ccc2[nH]ccc2c1)c1cc2cc(F)ccc2n1Cc1cccc(F)c1 |  | 11.7 µM (active) |
| Nc1cccc2ccccc12 | inactive |  |
| CC(=O)C(Cl)C(=O)N(C)C (stereo not given) |  | 20 µM (active) |
| CC(=O)[O][Hg][c]1ccccc1 |  | 2.36 µM (active) |
| CCOP(=S)(OCC)SCSP(=S)(OCC)OCC | inactive |  |
| COP(=S)(OC)Oc1ccc(S(=O)(=O)N(C)C)cc1 | inactive |  |
| CCOP(=S)(OCC)Oc1nc(Cl)c(Cl)cc1Cl |  | 25.8 µM (active) |
| O=[N+]([O-])c1ccc2c3c(cccc13)CC2 | inactive |  |
| O=C(O)C(F)(F)C(F)(F)C(F)(F)C(F)(F)C(F)(F)C(F)(F)C(F)(F)C(F)(F)C(F)(F)C(F)(F)F | inactive | 36.9 µM (active) |
| CCSC(C)CC1CC(=O)C(C(CC)=NOC/C=C/Cl)=C(O)C1 (stereo not given) | inactive |  |
| O=C1C2(Cl)C3(Cl)C4(Cl)C(Cl)(Cl)C5(Cl)C3(Cl)C1(Cl)C5(Cl)C24Cl (stereo not given) |  | 10.2 µM (active) |
| CC(C)CCCCCCOC(=O)c1ccccc1C(=O)OCCCCCCC(C)C | inactive |  |
| Cc1ccccc1N | inactive |  |
| O=C(O)C(Cl)(Cl)Cl | inactive |  |
| CC1(C)Cc2cccc(O)c2O1 | inactive |  |
| COC[C@H](C)N(C(=O)CCl)c1c(C)csc1C | inactive |  |
| ClC(Cl)=C(Cl)C(Cl)=C(Cl)Cl |  | 29.2 µM (active) |
| BrCCBr | inactive |  |
| COP(=S)(OC)Oc1c(Cl)cc(C)cc1Cl | inactive |  |

| Structure (SMILES) | outcome | AC50 |
| --- | --- | --- |
| C(=NC1CCCCC1)=NC1CCCCC1 |  | 30.3 µM (active) |
| CC(C)(C)CC(C)(C)c1ccc(O)cc1 |  | 6.92 µM (active) |
| O=Cc1cccc(Oc2ccccc2)c1 | inactive |  |
| ClC1=C(Cl)[C@]2(Cl)[C@H]3[C@H]([C@H]4C=C[C@H]3C4)[C@@]1(Cl)C2(Cl)Cl |  | 3.97 µM (active) |
| CCOP(=S)(OCC)SCCS(=O)(=O)CC | inactive |  |
| O=c1[nH]c(=O)[nH]c(=O)[nH]1 | inactive |  |
| CC(C)(C)c1cc(O)ccc1O |  | 28.1 µM (active) |
| O=C(O)CCC(F)(C(F)(F)F)C(F)(F)F | inactive |  |
| Nc1ccc(-c2ccc(N)c(Cl)c2)cc1Cl | inactive |  |
| CC(=O)OC(c1ccccc1)C(Cl)(Cl)Cl (stereo not given) | inactive |  |
| C[C@]12CCC(=O)C[C@@H]1CC[C@@H]1[C@@H]2CC[C@]2(C)[C@@H](O)CC[C@@H]12 | inactive |  |
| COC(=O)Cc1ccccc1 | inactive |  |
| COP(=S)(OC)Oc1ccc(Sc2ccc(OP(=S)(OC)OC)cc2)cc1 | inactive |  |
| COc1cc(-c2ccc(N)c(OC)c2)ccc1N | inactive |  |
| CCCCCCCCC(=O)NCc1ccc(O)c(OC)c1 | inactive |  |
| CC(C)(OO)c1ccccc1 | inactive |  |
| C=CC(=O)OCCCCCC(C)C | inactive |  |
| CCC(=O)C(CC(C)N(C)C)(c1ccccc1)c1ccccc1 (stereo not given) | inactive |  |
| CC(C)(c1ccccc1)c1ccc(O)c(C(C)(C)c2ccccc2)c1 |  | 9.15 µM (active) |
